# A selection: hits, their analogues and other compounds. The true share with any hit is near 2.8%.
# SNCA expr inh: reduces expression of the alpha-synuclein gene | actives 0.17% (n = 140,000) | HEK-293 SNCA-luciferase knock-in, luminescence, 24 h | Potency, µM (highest dose often 57.2 µM), without a hit: at the highest dose activity change, negative = inhibition, hits mostly inhibitors;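 further: potency means the concentration at half of the fitted maximal effect; plate controls were DMSO cells for no effect and cell-free wells for full effect; nearly all actives have a fitted effect of over 45% in size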
# KDM5B inh: blocks human KDM5B histone demethylase activity; Potency, µM (top dose mostly 57.7 µM), most hits filed as inhibitors; AID 1347165; Q9UGL1; actives 2.6% (n = 220,000); KDM5B demethylase, FDH-coupled NADH fluorescence (FDH is formaldehyde dehydrogenase); further: potency means the concentration at half of the fitted maximal effect; 0% is about no effect; nearly all actives have a fitted effect of over 70% in size
# Target sequence (Q9UGL1 whole entry, looked up): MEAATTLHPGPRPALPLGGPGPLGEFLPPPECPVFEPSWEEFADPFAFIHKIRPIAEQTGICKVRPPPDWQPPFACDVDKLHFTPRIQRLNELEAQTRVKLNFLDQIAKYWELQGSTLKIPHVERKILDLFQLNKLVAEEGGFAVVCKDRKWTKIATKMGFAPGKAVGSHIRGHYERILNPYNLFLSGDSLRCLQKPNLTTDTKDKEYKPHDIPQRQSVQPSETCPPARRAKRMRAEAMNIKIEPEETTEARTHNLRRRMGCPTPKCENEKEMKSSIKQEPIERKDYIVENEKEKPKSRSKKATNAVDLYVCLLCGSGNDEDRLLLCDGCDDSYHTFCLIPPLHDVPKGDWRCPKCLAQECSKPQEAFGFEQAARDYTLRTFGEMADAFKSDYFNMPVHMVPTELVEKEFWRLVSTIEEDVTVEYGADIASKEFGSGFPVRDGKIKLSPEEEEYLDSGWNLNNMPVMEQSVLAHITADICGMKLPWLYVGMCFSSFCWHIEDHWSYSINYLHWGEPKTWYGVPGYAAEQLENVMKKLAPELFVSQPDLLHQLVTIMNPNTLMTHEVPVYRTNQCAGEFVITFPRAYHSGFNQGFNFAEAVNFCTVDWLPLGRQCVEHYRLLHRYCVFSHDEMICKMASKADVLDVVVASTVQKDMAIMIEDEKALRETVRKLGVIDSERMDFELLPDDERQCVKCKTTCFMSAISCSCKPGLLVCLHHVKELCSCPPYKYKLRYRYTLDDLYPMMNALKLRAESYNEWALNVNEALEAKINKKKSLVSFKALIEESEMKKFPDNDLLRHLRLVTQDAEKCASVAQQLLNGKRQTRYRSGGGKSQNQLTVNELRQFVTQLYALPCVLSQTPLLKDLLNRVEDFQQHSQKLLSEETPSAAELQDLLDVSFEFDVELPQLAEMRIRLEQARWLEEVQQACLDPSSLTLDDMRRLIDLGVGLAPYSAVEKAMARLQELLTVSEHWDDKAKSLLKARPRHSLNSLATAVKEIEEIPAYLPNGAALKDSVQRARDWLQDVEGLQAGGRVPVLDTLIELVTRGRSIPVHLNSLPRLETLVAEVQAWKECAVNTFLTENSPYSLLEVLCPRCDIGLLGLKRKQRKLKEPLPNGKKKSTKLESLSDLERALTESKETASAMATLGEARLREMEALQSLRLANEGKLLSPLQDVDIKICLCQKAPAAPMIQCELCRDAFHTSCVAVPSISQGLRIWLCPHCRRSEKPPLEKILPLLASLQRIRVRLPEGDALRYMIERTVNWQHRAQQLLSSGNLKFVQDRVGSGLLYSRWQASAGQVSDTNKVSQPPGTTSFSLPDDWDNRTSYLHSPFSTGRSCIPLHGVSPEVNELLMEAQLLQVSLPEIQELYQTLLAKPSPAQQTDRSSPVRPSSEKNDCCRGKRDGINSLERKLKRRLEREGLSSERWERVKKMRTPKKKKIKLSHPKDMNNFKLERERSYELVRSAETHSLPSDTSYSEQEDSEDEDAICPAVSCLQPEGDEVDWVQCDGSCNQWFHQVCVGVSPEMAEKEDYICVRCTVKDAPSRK
#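 KDM5BΔAP (200 nM final) in 50 mM HEPES pH 7.5, 0.01% Tween-20 was preincubated 10 min at RT with compound over a concentration range. Substrate mix (H3K4me3 12.5 µM, α-KG 25 µM, Fe²⁺, ascorbate, NAD⁺, FDH) was added, and NADH fluorescence change over 30 min gave dose-response curves.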
# SNCA viab count: cell viability loss counter-screen; Potency, µM (highest dose often 57.1 µM), for inactives: at the top dose activity change, negative = cytotoxicity, actives largely listed as cytotoxic; HEK-293-SNCA-luc viability, GF-AFC fluorescence, 24 h; actives 0.12% (n = 150,000);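 further: potency means the concentration at half of the fitted maximal effect; 0% = DMSO-treated cells and -100% = medium-only wells without cells; nearly all actives have a fitted effect of over 30% in size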
#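 Cytotoxicity counterscreen: after 24 h compound treatment of genome-edited SNCA-luciferase HEK-293 cells, live-cell protease substrate GF-AFC read by fluorescence after 30 min; activity scaled between DMSO (0%) and medium-only (-100%), curves Hill-fitted.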
# IP6K1 inhibitor: IP6K1 kinase inhibition | Q92551 | activity change, % (series mostly up to about 58 µM) | IP6K1 kinase, ADP-Glo luminescence, 2 h; hits give low values | AID 1645851 | actives 0.81% (n = 140,000); in the data active means activity change below about -25%; further: on the % scale 0 is the no-effect control and ±100 the full control effect
#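 ADP-Glo luminescence measures ADP made by human IP6K1 during a 2 h RT reaction with ATP/IP6 (mix at 1.3 mM/130 uM); top library doses 57.5 and 19.1 uM final.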
# * marks the source's active call; other numbers are inactive results; i = inactive; ? = inconclusive; nt = no result given; [ ] = another dose, or the depositor's remark. Unless noted, the call rests on the fitted dose curve; in most records, active means well fitted curve in the direction sought with a large enough effect; inconclusive means small, poorly fitted or top-dose-only effect, or another doubt; inactive means no such curve, though single readings can be large; an effect the other way counts as inactive or inconclusive.
SMILES,SNCA expr inh,KDM5B inh,SNCA viab count,IP6K1 inhibitor
Cc1nc2scc(CC(=O)NCCC(C)C)n2c(=O)c1-c1cc(C)n(-c2cc(F)ccc2F)n1,?,28µM*,-19%,9
COC(=O)[C@H](NC(=O)Nc1ccc(C)cc1C)C(C)C,nt,i,nt,nt
O=C(c1cccs1)N1CCn2c(nnc2[C@@H]2C[C@@H](O)CN2Cc2ccccc2)C1,6%,i,6%[12.5 µM],-7
O=c1c2cc(-c3cccs3)nn2ccn1CC(O)c1ccccc1 (stereo unspecified),115%,?,-1%,-6
CC[C@@]1(O)CCN(C(=O)c2cnc(N3CCOCC3)nc2)C[C@H]1O,?,?,-27%,-2
COc1cc(CNC(=O)c2ccc3c(c2)NC(C)(CNc2ccccc2)CO3)cc(OC)c1 (stereo unspecified),?,?,-7%,-10
CNC(=O)c1cc(-c2ccccc2OC)cc2c1OCCN2Cc1cccnc1,1%[87.6 µM],28µM*,-17%[87.6 µM],-19
O=C(NCc1ccncc1)C1CN(S(=O)(=O)c2ccccc2)CC12CCCCC2 (stereo unspecified),-24%,i,5%,5
CNC(C)c1ccc(Oc2ccccc2)cc1 (stereo unspecified),0%[87.6 µM],i,-18%[87.6 µM],4
O=C(Nc1ccc(Cl)cc1)c1nc2c(o1)CCN(Cc1ccc3cn[nH]c3c1)CC2,-30%[87.6 µM],35µM*,?,2
CSc1ccc(-c2ccc3c(c2)C(=O)N2CC[C@H](NC(=O)c4cccs4)C[C@H]2C(=O)N3)cc1,-8%,28µM*,4%,7
COCCNC(=O)c1nc(-c2ccccc2)c2ccccn12,8%[87.6 µM],i,4%[87.6 µM],31
COC1CCOC2(CCN(C(=O)c3c[nH]c4ccccc34)CC2)C1 (stereo unspecified),2%,i,0%[12.5 µM],-21
CC(=O)NCCNC(=O)c1ccc(-c2ncc3cnc(-c4cccc(F)c4)cn23)cc1,61%[87.6 µM],28µM*,-15%[87.6 µM],-16
O=C(NCCCN1CCCC1)c1ccc(-c2ccc(N3CCCCC3)nc2)cc1,21%,22µM*,0%,20
COCC(=O)Nc1nc2c(s1)C[C@@H]1[C@](C)(CO)[C@H](O)CC[C@@]1(C)[C@@H]2CC(=O)NCc1ccc(OC)cc1,10%,i,-1%,1
Cn1cc(CN2Cc3c(cc(N4CCOCC4)nc3-c3cccc(F)c3)C2=O)cn1,0%[87.6 µM],35µM*,6%[87.6 µM],12
Cc1nnc(-c2cc(-c3ccc(N4CCOCC4)cc3)ccn2)n1Cc1ccccc1,5%[87.6 µM],20µM*,-6%[87.6 µM],-5
CCCCc1nn(CC(=O)NC[C@H]2CCc3ccccc3O2)c(=O)n1CC,-5%,i,1%,12
CNC(=O)c1noc(CNC(=O)C(c2cccc(F)c2)N(C)C)n1 (stereo unspecified),-12%,i,-24%,8
N#Cc1cccc(-c2ccnc(N[C@H]3CO[C@H]4[C@@H]3OC[C@H]4OC(=O)Nc3ccccc3)n2)c1,69%,i,-2%,8
CC(C)c1nnc(NC(=O)c2nn(Cc3ccccc3)c(=O)c3ccccc23)s1,nt,i,nt,nt
COc1ccccc1CCC(=O)N1CCN(C(=O)c2ccccc2)CC1,nt,i,nt,nt
Cc1ccc(C(=O)N2CCC3(CC2)CC(N(C(=O)NC(C)C)C2CC2)CCO3)cn1 (stereo unspecified),-16%,i,1%,9
c1ccc2c(c1)CCN2C1CN(CC2CCCCC2)C1,-13%[87.6 µM],?,-4%[87.6 µM],-2
SMILES,SNCA expr inh,KDM5B inh,SNCA viab count,IP6K1 inhibitor
OC[C@@H]1O[C@H](CNCc2cccc(Cl)c2)[C@H](N2CCOCC2)[C@@H]1O,-1%[87.6 µM],i,-4%[87.6 µM],6
COc1ccc(C(=O)N2CCC[C@H]2c2nc(-c3ccc(OC)c(OC)c3)no2)cc1OC,31%,i,-5%,-2
O=C(O)c1ccc(Cc2ccccc2)o1,nt,i,nt,nt
CCCN1C(C(=O)c2ccccc2)=C(OC(=O)COc2ccc(C)cc2)c2ccccc2S1(=O)=O,?,?,?,-17
Cc1cccc2c1nc1n2[C@@H](CNC(=O)c2ccc3c(c2)OCO3)COC1,-1%[87.6 µM],i,?,-6
Cc1noc(C)c1S(=O)(=O)N1CCCC2(C1)Nc1cccnc1NC2=NC1CCCC1 (stereo unspecified),-8%,22µM*,-10%,0
O=C(CNc1nc(Cl)nc2nc[nH]c12)NCCCO,nt,i,nt,nt
COc1ccc(-c2noc(C3CC(=O)N(c4ccccc4)C3)n2)c(OC)c1 (stereo unspecified),70%,i,-6%,-10
C[C@@H](Nc1ccc(-c2nc(CCCc3ccccc3)no2)cn1)C(N)=O,-7%,?,-1%,2
Cc1cc(/C=C(/C#N)C(N)=O)c(C)cc1/C=C(/C#N)C(N)=O,nt,i,nt,nt
Cc1cc(CNC(=O)c2cc(-c3ccccc3F)cc3c2OCCN3C)no1,?,32µM*,-12%[87.6 µM],-22
CN1C(=O)Cc2cc(C(=O)N3C[C@@H](CO)[C@H](c4ccccn4)C3)ccc21,13%,i,5%,8
O=C(NC1CCN(c2cc(-c3cccs3)[nH]n2)C1)c1cccs1 (stereo unspecified),-22%,?,1%,8
O=C(Nc1ccc(Cl)nc1)c1cnn2ncccc12,35%[87.6 µM],40µM*,8%[87.6 µM],12
O=C(COc1ccccc1)N1CCC2(CC1)CN(c1ncccn1)CC2CO (stereo unspecified),-14%,22µM*,-5%,6
CCS(=O)(=O)c1ncc(Cl)c(C(=O)N(Cc2ccccc2)Cc2ccco2)n1,?,?,8.9µM*,-5
Cc1nc(C(=O)NC2CCN(c3ncccc3C#N)CC2)cs1,4%,28µM*,10%,8
Cn1c2c(c3ccccc31)CN(C(=O)Nc1ccc(Cl)cc1Cl)CC2,48%,22µM*,5%,-13
Cc1cccc2nnc(N3CCN(C(=O)c4ccco4)CC3)n12,?,22µM*,7%,7
O=C(Nc1ccc(F)c(F)c1)c1cc2n(n1)CC(c1ccc(Cl)cc1)OC2 (stereo unspecified),15%,i,4%,29
O=C(NCc1ccc(F)cc1)c1nc(-c2ccccc2)c2cnccn12,?,79µM*,11%,-2
COCc1ccccc1-c1nccc2c(=O)cc(-c3cnn(C)c3)oc12,0%[87.6 µM],35µM*,10%[87.6 µM],-22
Cc1cc(C(=O)N[C@H](C)c2c(-c3ccc(Cl)cc3)noc2C(=O)O)c(C)o1,7%[87.6 µM],28µM*,20%[87.6 µM],-11
Cc1cn2nc(C(=O)NCc3cccc(Cl)c3)cc2c(N2CCSCC2)n1,-16%,14µM*,6%,-12
COc1ccc(NC2CCCN(CC(=O)Nc3ccc(C)cn3)C2)cc1 (stereo unspecified),-5%,16µM*,-1%,0
N#Cc1cccnc1NCCNc1ccccn1,nt,i,nt,nt
CCCc1noc(-c2cccn3c(CNC(=O)CCc4ccccc4)nnc23)n1,-17%,18µM*,-15%,1
Cc1ccc(-c2ccc3nnc(CNC(=O)c4cc(Cl)ccc4F)n3n2)cc1,-9%,28µM*,-8%,-1

# Screening data: PubChem BioAssay, National Center for Advancing Translational Sciences (NCATS)
